This is a sample that favours compounds with a hit; in the whole collection about 21% have one here.
FBPA Giardia inh: blocks Giardia fructose-bisphosphate aldolase activity | A8B2U2 | purified Giardia FBPA | Potency, µM (top dose mostly 59.6 µM), for the others: top-dose activity, negative = inhibition, actives largely listed as inhibitors | 0.71% of 290,000 active | AID 2451; note: potency is the fitted concentration of half-maximal effect; % is set by controls: 0 for no effect and ±100 for the full control effect; nearly all actives have a fitted effect of over 55% in size
Target sequence (A8B2U2 whole entry, looked up): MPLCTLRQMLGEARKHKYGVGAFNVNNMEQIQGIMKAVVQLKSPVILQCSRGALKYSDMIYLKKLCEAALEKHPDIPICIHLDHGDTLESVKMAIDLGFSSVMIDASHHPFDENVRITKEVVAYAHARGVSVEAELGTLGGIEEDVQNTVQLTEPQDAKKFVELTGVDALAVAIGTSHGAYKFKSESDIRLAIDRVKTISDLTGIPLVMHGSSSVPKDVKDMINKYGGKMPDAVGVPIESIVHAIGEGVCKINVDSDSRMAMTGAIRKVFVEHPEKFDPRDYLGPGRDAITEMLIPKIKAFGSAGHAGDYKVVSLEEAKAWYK
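40 nM FBPA preincubated 10 min at RT with compound (up to 57.5 uM final), then substrate plus GAPDH/TPI/NAD/arsenate coupling and diaphorase/resazurin added. Fluorescence read after 20 min at RT, 525/598 nm.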
Pf growth 48h: P. falciparum growth inhibition at 48 hours (one generation) | P. falciparum luciferase growth in erythrocytes, 48 h | Potency, µM (highest dose often 28.7 µM), inactives show top-dose activity change, negative = inhibition, usual class: inhibitors | 5.9% of 310,000 active | AID 504832; note: potency is the fitted concentration of half-maximal effect; % is set by controls: 0 for no effect and ±100 for the full control effect
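Firefly luciferase activity from engineered P. falciparum reports growth; inhibitors lower the luminescent signal. Cultures contained 2% hematocrit erythrocytes at 0.1% final parasitemia.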
Shiga inhibitor: Shiga toxin inhibition | Vero cells, Shiga toxin protein synthesis inhibition reporter | inhibition, % at 38.7 µM | 9.2% of 290,000 active; in the data active = inhibition mostly above about 28%, no sharp cut-off; inactive = mostly below about 43%; note: 0% is about no effect
Pf growth 96h: inhibits malaria parasite growth, 96 h. P. falciparum luciferase reporter growth, 96 h. Potency, µM (series often up to 28.7 µM), for inactives: at the highest dose activity change, negative = inhibition, most hits filed as inhibitors. 6.9% of 320,000 active. AID 504834; note: potency is the fitted concentration of half-maximal effect; % is set by controls: 0 for no effect and ±100 for the full control effect
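Readout is luminescence from an integrated firefly luciferase in P. falciparum. Red cells, 2% hematocrit and 0.05% parasitemia final, were cultured with compound through two parasite generations (96 hours) at 37 C, 5% CO2.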
NS1 inh: inhibitors of influenza NS1 protein function. Potency, µM (top dose mostly 46.1 µM), for inactives: at the highest dose activity, positive = more growth. 0.4% of 270,000 active. AID 2326; calls by dose curve; note: potency is the fitted concentration of half-maximal effect; actives are rising curves; nearly all actives have a fitted effect of over 50% in size
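A cell-based growth assay was used: compounds that relieve NS1-induced slow growth of budding yeast raise OD600. Assay medium was yeast nitrogen base with ammonium sulphate and -URA supplement, pH 6.0, with 2% galactose.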
CHX counter: counter-screen hit for Shiga toxin inhibitors, cycloheximide. cell reporter, cycloheximide protein synthesis inhibition counterscreen. 12% of 300,000 active. AID 2314. max response, %; in the data active = max response mostly above about 13%, no sharp cut-off; inactive = mostly below about 14%; note: read at 38.3 µM for the half of the compounds with a filed dose; 0% is about no effect
* marks the source's active call; other numbers are inactive results; ? = inconclusive; / = not tested or not shown; [ ] = remark or other dose. Unless noted, calls come from the whole dose curve; as a rule, active = well fitted curve in the direction sought with a large enough effect; inconclusive = small, poorly fitted or top-dose-only effect, or another doubt; inactive = no such curve, though single readings can be large; an effect the other way counts as inactive or inconclusive.

SMILES	FBPA Giardia inh	Pf growth 48h	Shiga inhibitor	Pf growth 96h	NS1 inh	CHX counter
Cc1ccc(C)c(OCc2cc(C(=O)NC(C)c3cnn(C)c3)no2)c1 (stereo unspecified)	/	?	17	?	-1%	11
COc1ccc(NC(=O)CSc2c(C)nn(-c3nnc(C)c(=O)[nH]3)c2C)cc1	5%	-13%	-10	12µM*	1%	-2
O=C(Nc1ccccc1Cl)C1Cc2ccccc2O/C1=N\O (stereo unspecified)	-3%	65%	87*	?	-7%	44*
CN(CCOC(=O)c1ccc2c(c1)OCCO2)C(C)(C)C	-14%	12%	23	57%	-3%	17*
Cc1nn(CCOc2ccccc2)c(=O)n1-c1ccc(F)cc1	9%	38%	62*	31%	5%	32*
CN=C(Nc1cccnc1)c1ccccc1	5%	-3%	-7	7%	7%	-3
Cc1ccccc1CN(C)CC(=O)Nc1cccc(S(=O)(=O)N(C)c2ccccc2)c1	0%	?	12	?	/	4
Cn1ccc(NC(=O)CCl)n1	-6%	?	23	-22%	/	29*
CN(CCc1ccccn1)c1ncnc2[nH]ncc12	-7%	41%	33*	3%	-1%	19
CCS(=O)(=O)N1CCN(c2ccc([N+](=O)[O-])c(NCc3cccnc3)c2)CC1	?	-5%	-13	70%	1%	0
CCOC(=O)C1CCCN(S(=O)(=O)c2ccc3c4c(cccc24)C(=O)N3CC)C1 (stereo unspecified)	/	10µM*	/	?	/	/
CN1CCN(c2ccccc2NC(=O)c2ccc(-c3ccccc3[N+](=O)[O-])o2)CC1	-7%	5.2µM*	-3	29%	-4%	-1
Cc1ccc(OCCCC(=O)Nc2ccc(S(N)(=O)=O)cc2)cc1	5%	6%	24	15µM*	/	21
c1cncc(-c2cncnc2-n2ccnc2)c1	-20%	/	/	/	/	/
COc1cc(NC(=O)c2cnc(NCc3ccccc3)nc2C)cc(OC)c1OC	-8%	?	-7	11%	-1%	-2
CCCS(=O)(=O)c1c(S(=O)(=O)CCC)c2ccc(C(N)=O)cn2c1C(=O)c1ccc(F)cc1	0%	-6%	-4	128%	-5%	1
CCO[C@@H]1OC(C(N)=O)=C[C@H](c2ccc(C(F)(F)F)cc2)[C@H]1CCCO	-4%	?	9	?	5%	5
Cc1cc(NC(=O)CCl)nn1C	1%	?	24	10µM*	6%	6
CCC(=O)N1CCc2cc(S(=O)(=O)CCC(=O)NCc3ccccc3OC)ccc21	/	-11%	11	41%	-7%	-3
O=[N+]([O-])c1ccccc1NCCNc1ncc(C(F)(F)F)cc1Cl	0%	39%	121*	8%	2%	29*
N#Cc1ccc(OCC(=O)N/N=C2\CCc3ccccc32)cc1	-3%	/	5	?	-2%	6
Cc1cc(-c2ccc([N+](=O)[O-])cc2)nc2ccccc12	-13%	48%	62*	118%	/	46*
Cc1c(C(=O)c2ccc(Cl)c(Cl)c2)cnc2cc3c(cc12)OCO3	0%	?	-5	?	5%	-2
Cc1cc(=O)[nH]c(NN=C2C3CC4CC(C3)CC2C4)n1	?	8%	27	?	-2%	18*
COc1cc(/C=C/c2cccc[n+]2C)ccc1OCC(=O)Nc1cccc(Cl)c1	/	0.93µM*	-9	-8%	-4%	3
SMILES	FBPA Giardia inh	Pf growth 48h	Shiga inhibitor	Pf growth 96h	NS1 inh	CHX counter
Cc1cccc(C)c1NC(=O)CN(C)C(=O)CSC(=S)N1CCCC1	/	2%	/	3%	/	/
Cc1cccnc1NC(=O)c1ccc2c(c1)OCO2	/	73%	/	59%	/	/
COc1cc(NC(=S)Nc2ccc(Br)cc2Cl)c(OC)cc1Cl	-10%	?	-18	?	15%	-1
Cn1cccc1/C=C1\SC(=Nc2ccc(O)cc2)NC1=O	0%	?	37*	?	3%	44*
CCCOc1ccc(-c2cn3ccccc3n2)cc1	-17%	448%	18	?	/	3
CS(=O)(=O)N(CC(=O)N1CCCCC1)Cc1ccccc1	7%	?	2	65%	7%	-2
O=C(Nc1cccc([N+](=O)[O-])c1)N1CCCc2ccccc21	-6%	-22%	74*	-13%	-10%	48*
CCOc1ccc(/C=C/C(=O)OC(C)C(=O)NC2CCCCC2C)cc1OC (stereo unspecified)	/	?	/	8%	/	/

Compound activity: PubChem, National Center for Advancing Translational Sciences (NCATS)
